The record followed here is PubChem BioAssay (NCATS).

Structures are written as SMILES. Records with an inconclusive call do not appear. The source made the active and inactive calls. The call rests on the fitted dose curve; in most records, active means well fitted curve in the direction sought with a large enough effect; inconclusive means small, poorly fitted or top-dose-only effect, or another doubt; inactive means no such curve, though single readings can be large; an effect the other way counts as inactive or inconclusive. Where a SMILES comes first, the peptide text is derived from it. [ ]: non-standard residue; d: D form. 2Abz = Nc1ccccc1C(=O)O

Assay [1] can be described thus: Primary qHTS for inhibitors of nuclear receptor binding SET domain protein 2 (NSD2) in an isogenic RCH-ACV NSD2 p.E1099K mutant (9B) (AID 1645876).
Assay [2] can be described thus: Primary qHTS for inhibitors of nuclear receptor binding SET domain protein 2 (NSD2) in an RCH-ACV wild type WT cells (2C) (AID 1645877).
Further: nearly all actives have a fitted effect of over 70% in size.
On the % scale 0 is the no-effect control and ±100 the full control effect.

Turning to `CC(=O)OC[C@@]12[C@H](O)C[C@]3(C)C(=CCC4[C@@]5(C)CC[C@H](O[C@@H]6O[C@H](C(=O)O)[C@@H](O[C@@H]7O[C@H](CO)[C@@H](O)[C@H](O)[C@H]7O)[C@H](O)[C@H]6O[C@@H]6O[C@H](CO)[C@@H](O)[C@H](O)[C@H]6O)[C@](C)(CO)C5CC[C@]43C)[C@@H]1CC(C)(C)[C@@H](OC(C)=O)[C@@H]2O` (some centres not stated), the activity change, negative = viability loss in assay [1] is 3.64% [at 9.23 µM] (inactive). Also, in assay [2], the outcome is “inactive [at 9.23 µM]”.
Take `N#CC1C(=O)Nc2scc(-c3ccc(-c4ccccc4O)cc3)c2C1=O` (configuration not stated): the Potency result in assay [1] and in assay [2] was “inactive” each time.
As for `C=C1C(=O)OC2CC(C)=C(C(C)CCCO[C@@H]3O[C@H](CO)[C@@H](O)[C@H](O)[C@H]3O)C(O)C12` (some centres not stated), the Potency result in assay [1] and in assay [2] was “inactive” in each case.
On to `CCC(C)C1NC(=O)C2CCCN2C(=O)C(C(C)C)NC(=O)c2ccccc2NC(=O)C(Cc2ccc(O)cc2)NC(=O)C(C)NC(=O)C(C(C)O)NC1=O` (configuration not stated) (cyclo([2Abz]VPITAY); configuration not given here), for which the Potency entry in assay [1] and in assay [2] was “inactive” in each case.
For `COC(=O)CC[C@@H](C)[C@H]1CC[C@H]2[C@@H]3CC(=O)[C@H]4C[C@H](OC(C)=O)CC[C@]4(C)[C@H]3CC[C@]12C`, the Potency entry in assay [1] and in assay [2] was “inactive” each time.
`COc1cc(CC(COC2OC(CO)C(O)C(O)C2O)c2cc(/C=C/CO)cc(OC)c2O)ccc1O` (configuration not stated): the Potency entry in assay [1] and in assay [2] was “inactive” throughout.
As to `CC(=O)O[C@@H]1[C@H](O[C@@H]2O[C@H](CO)[C@@H](O)[C@H](O)[C@H]2O)[C@@H](O[C@@H]2O[C@@H](C)[C@H](O)[C@@H](O[C@@H]3O[C@H](CO)[C@@H](O)[C@H](O)[C@H]3O)[C@H]2O)[C@H](OC(=O)C23CCC4(C)C(=CCC5C6(C)CC(O)C(O[C@@H]7O[C@H](C(=O)O)[C@@H](O)[C@H](O)[C@H]7O)C(C)(C(=O)O)C6CCC54C)C2CC(C)(C)CC3O)O[C@@H]1C` (some centres not stated), the outcome in assay [1] was “inactive [at 9.23 µM]”. Further, the activity change, negative = cell killing in assay [2] is 0.269% [at 9.23 µM] (inactive).
Regarding `CC1=C2CC3OC3(C)CCC3OC3(C)CC2OC1=O` (configuration not stated), the Potency entry in assay [1] and in assay [2] was “inactive” in each case.
As to `C=C/C=C/[C@@H]1OC[C@H](/C=C/C=C/C)[C@H]1O`, the Potency result in assay [1] and in assay [2] was “inactive” throughout.
For the compound `COC(=O)c1cc(CN2CCN(C(=N)N)CC2)cc(C(=O)N2CCN(C(=O)c3ccc(C(=N)N)cc3)CC2)c1`, the Potency result in assay [1] and in assay [2] was “inactive” throughout.
With `COC(=O)C1=COC(O[C@@H]2O[C@H](CO)[C@@H](O)[C@H](O)[C@H]2O)/C(=C\COC(=O)c2ccc(OC3OC(CO)C(O)C(O)C3O)c(OC)c2)C1CC(=O)OCCc1ccc(O)cc1` (some centres not stated), the outcome in assay [1] and in assay [2] was “inactive [at 9.23 µM]” throughout.
With `CC1CCC2(C)C(CC(O)C(O)C23CO3)C1(C)CCC1=CC(O)OC1=O` (configuration not stated), the Potency result in assay [1] and in assay [2] was “inactive” each time.
As to `C=C1C(OC(C)=O)C(=O)C2C(C)(C)C(OC(C)=O)CCC2(C)C1CC(OC(C)=O)/C(C)=C/COC(C)=O` (configuration not stated), the Potency entry in assay [1] and in assay [2] was “inactive” each time.
`C[C@@H]1CC[C@]2(C(=O)O)CC[C@]3(C)C(=CCC4[C@]5(C)C(CC[C@]43C)C(C)(C)[C@@H](O)[C@H](O)[C@@H]5O)C2[C@]1(C)O` (some centres not stated): the Potency entry in assay [1] and in assay [2] was “inactive” in each case.
Regarding `CN1C(=O)c2ccccc2-n2c(nc3ccccc3c2=O)[C@@]12O[C@H]2c1ccccc1`, the Potency result in assay [1] and in assay [2] was “inactive” in each case.
Regarding `COc1cc(/C=C/C(=O)O[C@H]2[C@H](OC(=O)/C=C/c3cc(OC)c(O)c(OC)c3)O[C@H](CO[C@@H]3O[C@H](CO)[C@@H](O)[C@H](O)[C@H]3O)[C@@H](O)[C@@H]2O)ccc1O`, the Potency result in assay [1] and in assay [2] was “inactive” each time.
`C=C(C)[C@H]1C[C@@H](O)C(=C)CC[C@@H](O)C(=C)[C@@H](O)C1`: the Potency result in assay [1] and in assay [2] was “inactive” each time.
`C[C@@H](OC(=O)/C=C/c1ccc(O)cc1)C1=C[C@]2(C=C[C@@H]3C(C(=O)O)=CO[C@@H](O[C@@H]4O[C@H](CO[C@@H]5O[C@H](CO)[C@@H](O)[C@H](O)[C@H]5O)[C@@H](O)[C@H](O)[C@H]4O)[C@@H]32)OC1=O`: the Potency result in assay [1] and in assay [2] was “inactive” each time.
For the compound `C=C(C(=O)OC)C1CCC2(C)C(O[C@@H]3O[C@H](CO)[C@@H](O)[C@H](O)[C@H]3O)CC(=O)C(C)C2C1O` (some centres not stated), the Potency entry in assay [1] and in assay [2] was “inactive” in each case.
Regarding `CC(C)=CCC[C@](C)(O[C@@H]1O[C@H](CO[C@@H]2OC[C@@H](O)[C@H](O)[C@H]2O)[C@@H](O)[C@H](O)[C@H]1O)[C@H]1CC[C@]2(C)[C@@H]1[C@H](O)C[C@@H]1[C@@]3(C)CC[C@H](O[C@@H]4O[C@H](CO)[C@@H](O)[C@H](O)[C@H]4O[C@@H]4O[C@H](CO)[C@@H](O)[C@H](O)[C@H]4O)C(C)(C)[C@@H]3CC[C@]12C`, the Potency entry in assay [1] and in assay [2] was “inactive” in each case.
Regarding `CC(C)=CCc1ccc(Oc2c(O)cc(C)cc2CO)c(C(=O)O)c1O`, the Potency result in assay [1] and in assay [2] was “inactive” each time.
In the case of `CC(=O)OC[C@]12[C@H](OC(C)=O)C(=O)[C@@H]3[C@@H](OC(C)=O)[C@@]14O[C@@]3(C)COC(=O)c1cccnc1[C@@H](C)[C@H](C)C(=O)O[C@@H]([C@H](OC(C)=O)[C@@H]2OC(C)=O)[C@]4(C)O`, the Potency entry in assay [1] and in assay [2] was “inactive” in each case.
On to `O=C(/C=C/c1ccc(O)c(O)c1)OCc1ccccc1O[C@@H]1O[C@H](CO)[C@@H](O)[C@H](O)[C@H]1O`, for which the Potency result in assay [1] and in assay [2] was “inactive” throughout.
As for `COc1cc(/C=C/C(=O)OC2[C@H](O)CC(O)(C(=O)O)C[C@H]2O)ccc1O` (some centres not stated), the Potency result in assay [1] and in assay [2] was “inactive” throughout.
As to `COc1cc2c(cc1O)C1(Cc3ccc4c(c3C1=O)OCO4)N(C)CC2` (configuration not stated), the Potency result in assay [1] and in assay [2] was “inactive” throughout.
As to `COc1cc(-c2cccc(O)c2)cc2c1OCO2`, the Potency result in assay [1] and in assay [2] was “inactive” throughout.
Regarding `CC1CC(O)C2(C)C(C(=O)O)=CCCC2C1(C)CCc1ccoc1` (configuration not stated), the Potency entry in assay [1] and in assay [2] was “inactive” throughout.
Regarding `C[C@@H]1O[C@@H](OC[C@H]2O[C@@H](OCC3CCC4CC3C4(C)C)[C@H](O)[C@@H](O)[C@@H]2O)[C@H](O)[C@H](O)[C@H]1O` (some centres not stated), the Potency entry in assay [1] and in assay [2] was “inactive” in each case.
With `CC12CCC3c4ccc(O)cc4CCC3C1CCC2OC1OC(C(=O)O)C(O)C(O)C1O` (configuration not stated), the Potency result in assay [1] and in assay [2] was “inactive” each time.
Take `CCN(c1cc(C#CCN2CCOCC2)cc(C(=O)NCc2c(C)cc(C)[nH]c2=O)c1C)C1CCC(N(C)CCOC)CC1` (configuration not stated): the Potency result in assay [1] and in assay [2] was “inactive” in each case.
For the compound `C/C=C(\C)C(=O)O[C@@H]1CC2[C@@H](CC=C3C[C@@H](O[C@H]4C[C@H](OC)[C@H](O[C@H]5C[C@H](OC)[C@H](O[C@H]6C[C@H](OC)[C@H](O[C@H]7C[C@@H](OC)[C@H](O[C@@H]8O[C@H](CO)[C@@H](O)[C@H](O)[C@H]8O)[C@@H](C)O7)[C@@H](C)O6)[C@@H](C)O5)[C@@H](C)O4)CC[C@@]32C)[C@@]2(O)CC[C@H](C(C)=O)[C@@]12C` (some centres not stated), the activity change, negative = viability loss in assay [1] was -12.3% [at 9.23 µM] (inactive). Further, in assay [2], the activity change, negative = cell killing was -18.8% [at 9.23 µM] (inactive).
Regarding `COc1cc(C(O)C(CO)Oc2ccc(CCCO[C@@H]3O[C@@H](C)[C@H](O)[C@@H](O)[C@H]3O)cc2OC)ccc1O` (some centres not stated), the Potency entry in assay [1] and in assay [2] was “inactive” throughout.
Take `C=C1CCC2C(C)(CO[C@@H]3O[C@H](CO)[C@@H](O)[C@H](O)[C@H]3O)C(O)CCC2(C)C1C(=O)CC1=CCOC1=O` (some centres not stated): the Potency result in assay [1] and in assay [2] was “inactive” in each case.
Consider `CC(=O)O[C@@H]1[C@H](O[C@@H]2OC[C@](O)(CO)[C@H]2O)[C@@H](O[C@@H]2O[C@@H](C)[C@H](O)[C@@H](O)[C@H]2O)[C@H](OC(=O)[C@]23CCC(C)(C)C[C@H]2C2=CCC4[C@@]5(C)C[C@H](O)[C@H](O[C@@H]6O[C@H](C(=O)O)[C@@H](O)[C@H](O)[C@H]6O)[C@@](C)(C(=O)O)C5CC[C@@]4(C)[C@]2(C)CC3)O[C@@H]1C` (some centres not stated), for which the activity change, negative = viability loss in assay [1] was -7.7% [at 9.23 µM] (inactive). In addition, the activity change, negative = cell killing in assay [2] is -8.29% [at 9.23 µM] (inactive).
As to `O=C(/C=C/c1c(C(=O)O)[nH]c2cc(Cl)cc(Cl)c12)Nc1ccccc1`, the Potency result in assay [1] and in assay [2] was “inactive” throughout.
Regarding `CC(=O)N[C@H]1[C@H](O[C@H]2CC[C@@]3(C)C(CC[C@]4(C)C3CC=C3C5CC(C)(C)CC[C@]5(C(=O)O)[C@H](O[C@@H]5O[C@H](CO)[C@@H](O)[C@H](O)[C@H]5O)C[C@]34C)C2(C)C)O[C@H](CO[C@@H]2OC[C@H](O)[C@H](O)[C@H]2O[C@@H]2OC[C@@H](O)[C@H](O)[C@H]2O)[C@@H](O)[C@@H]1O` (some centres not stated), in assay [1], the activity change, negative = viability loss is -9.03% [at 9.23 µM] (inactive). In addition, the activity change, negative = cell killing in assay [2] was -14.8% [at 9.23 µM] (inactive).
On to `CC1(C)O[C@]23C[C@H]1C[C@H](OC(=O)c1ccoc1)[C@]2(C)[C@@H](OC(=O)c1ccoc1)CCC3(C)O` (some centres not stated), for which the Potency result in assay [1] and in assay [2] was “inactive” each time.
`C=C1CCC2C(OC(=O)C2(O)COC(C)=O)C2C(=C)C(O)CC12` (configuration not stated): the Potency result in assay [1] and in assay [2] was “inactive” throughout.
As to `C[C@@H]1O[C@@H](O[C@H]2[C@H](OC(=O)C34CCC(C)(C)CC3C3=CCC5C6(C)CC(O)C(O[C@@H]7O[C@H](CO)[C@@H](O)[C@H](O)[C@H]7O)C(C)(C(=O)O)C6CCC5(C)C3(CO)CC4)O[C@H](C)[C@H](O)[C@@H]2O)[C@H](O)[C@H](O)[C@H]1O[C@@H]1OC[C@@H](O)[C@H](O)[C@H]1O` (some centres not stated), the activity change, negative = viability loss in assay [1] was 3.3% [at 9.23 µM] (inactive). Besides, in assay [2], the outcome was “inactive [at 9.23 µM]”.
`CCC/C=C/C(=O)O[C@H]1CC(C)(C)CC2[C@]13[C@H](O)O[C@@]21CCC2[C@@]4(C)CC[C@H](O[C@@H]5O[C@H](C(=O)O)[C@@H](O)[C@H](O[C@@H]6O[C@H](CO)[C@H](O)[C@H](O)[C@H]6O[C@@H]6O[C@@H](C)[C@H](O)[C@@H](O)[C@H]6O[C@@H]6OC[C@](O)(CO)[C@H]6O)[C@H]5O[C@@H]5O[C@H](CO)[C@H](O)[C@H](O)[C@H]5O)C(C)(C)C4CC[C@@]2(C)[C@]1(C)C[C@H]3OC(C)=O` (some centres not stated): the activity change, negative = viability loss in assay [1] was -22.9% [at 9.23 µM] (inactive). In assay [2], the activity change, negative = cell killing is -16.1% [at 9.23 µM] (inactive).
For `Cn1ccnc1CCOC(c1cc2nccc(C(=O)O)c2[nH]1)c1ccccc1Cl` (configuration not stated), the Potency entry in assay [1] and in assay [2] was “inactive” throughout.
